Source: PubChem
PglD DTNB: blocks C. jejuni PglD acetyltransferase activity; purified PglD enzyme, DTNB colorimetric CoA detection; inhibition, % at 12.5 µM; 360,000 compounds, 0.098% hits; AID 602405; in the data active = inhibition above about 16%, passing the limit was not always enough
Casp6 inh: inhibitors of human caspase-6; AID 686996; 350,000 compounds, 0.53% hits; inhibition, % at 12.5 µM; purified caspase-6, Z-VEID-R110 cleavage fluorescence; P55212;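 active = mean inhibition across replicates at least about 35%, with every replicate also reaching that limit, limit read from the data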;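 also: 0% = median of neutral control wells and 100% = no fluorescence left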
Target sequence (P55212 24-179 limits assumed): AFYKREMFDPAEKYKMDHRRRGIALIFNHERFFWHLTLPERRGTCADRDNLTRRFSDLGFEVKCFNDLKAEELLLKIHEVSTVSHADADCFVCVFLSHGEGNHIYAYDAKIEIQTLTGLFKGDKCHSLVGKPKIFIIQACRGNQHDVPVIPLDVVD
Target sequence (P55212 194-293 limits assumed): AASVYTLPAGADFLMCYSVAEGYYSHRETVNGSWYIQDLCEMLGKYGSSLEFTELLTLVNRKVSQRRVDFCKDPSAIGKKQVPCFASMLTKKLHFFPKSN
Env fusion inh: HIV envelope-mediated fusion inhibition. HeLa-JRFL Env/CEM21 cell fusion, luciferase. 360,000 compounds, 1.1% hits. inhibition, % at 12.3 µM;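 active = mean replicate inhibition score of at least 50 and every replicate individually at or above 50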;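 also: 0% = plate neutral controls and 100% = maraviroc near 300 nM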
CFTR F508del cor: correctors of CFTR F508del function in bronchial epithelial cells; CFBE cells, YFP halide quenching; stimulated with forskolin plus potentiator P3; % fluorescence drop versus neutral controls; activity (quench increase), % at 7.58 µM; 350,000 compounds, 0.36% hits; AID 720511;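 active = mean added fluorescence quench of at least 8% versus neutral control, with both replicates also reaching 8%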;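 also: cells transiently co-express mutant CFTR-F508del with the halide-sensitive YFP; corrector assay measuring rescue of mutant channel to the surface after 24 h compound exposure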
NSD2 HMT inh: NSD2 (human) methyltransferase inhibition. NSD2 peptide methylation, AlphaScreen, 120 min. 310,000 compounds, 0.54% hits. inhibition, % at 12.5 µM; in the data active = inhibition above about 50%
ALR inh: human ALR oxidase inhibition via reduced H2O2; AID 485317; purified ALR, DTT oxidation, H2O2 HRP-luminol luminescence; P55789; inhibition, % (test concentration not listed); 290,000 compounds, 3.8% hits;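 active = mean replicate inhibition above about 79%, with every replicate also reaching it, limit read from the data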
PglD inh SP: PglD (C. jejuni) inhibition confirmation | Purified C. jejuni PglD, DTNB absorbance 412 nm | AID 743156 | shares compounds with PglD DTNB | 320 tested, under 10 active | inhibition, % at 20 µM;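 active = mean inhibition across replicates of at least 20% with every single replicate also at 20% or more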;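 also: initial rate of CoA release by acetyl transfer from AcCoA to the UDP-4-amino sugar; 0% = median of neutral control wells and 100% = median of positive control wells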
Starred values were filed as active, the others as inactive; [ ] = another dose, or the depositor's remark. Hits are enriched below; roughly 4.1% of the tested compounds scored in any of these assays.

`C=C(C)C(=O)Nc1cccc(C2=NOC3(C2)C[C@@H](C(N)=O)N(C(=O)C2(C)CC2)C3)c1` (stereo partly specified) gave PglD DTNB 23*, Env fusion inh -6, CFTR F508del cor -2 and PglD inh SP 2.
Screening COc1ccccc1/C=C/C(=O)N1CCN(S(=O)(=O)c2cccs2)CC1 returned PglD DTNB 32*, Casp6 inh -1, Env fusion inh 15, CFTR F508del cor 1, NSD2 HMT inh 0, ALR inh -3 and PglD inh SP -1.
Screening Cc1cccc(NC(=O)CN(C)C(=O)C2CC2)c1C returned PglD DTNB 22*, Casp6 inh 3, CFTR F508del cor 0, NSD2 HMT inh 7, ALR inh 0 and PglD inh SP 4.
CCOc1ccc(NC(=O)C(C)Sc2nnnn2C)cc1 (stereo unspecified) was read as PglD DTNB 1, NSD2 HMT inh -1 and ALR inh 0.
For CC(C)(C)c1cc[n+](-c2[nH]c(=O)sc2/C=N/NC([S-])=Nc2ccccc2)cc1 the results were PglD DTNB 21*, Casp6 inh 5, Env fusion inh 7, CFTR F508del cor 1, NSD2 HMT inh 0, ALR inh 13 and PglD inh SP 3.
CCOC(=O)c1c(-c2ccc(Br)cc2)csc1/N=C/C1C(=O)CC(C)(C)CC1=O was read as NSD2 HMT inh -1.
For O=C(CSc1nnc(-c2ccncc2)n1Cc1ccccc1)Nc1nccs1 the results were PglD DTNB 48*, Env fusion inh -67, NSD2 HMT inh 1, ALR inh -13 and PglD inh SP 2.
Screening Oc1cc(NCc2ccc(F)cc2)cc2cccnc12 returned PglD DTNB 1, Casp6 inh 29, Env fusion inh 50, CFTR F508del cor -3 and ALR inh 22.
`COC(=O)c1cc(C)ccc1OCc1ccc([N+](=O)[O-])cc1` gave PglD DTNB 23*, Casp6 inh 1, Env fusion inh -29, CFTR F508del cor 1, NSD2 HMT inh -1, ALR inh -4 and PglD inh SP -3.
For COc1ccc(-c2nc(CN3CCN(Cc4ccccc4)CC3)c(C)o2)cc1 the results were PglD DTNB 4, Casp6 inh 1, Env fusion inh 2, CFTR F508del cor 3, NSD2 HMT inh 2 and ALR inh -4.
O=C(Nc1ccc2c(c1)OCO2)N[C@H]1CC[C@H](CCNC(=O)C2CC2)O[C@@H]1CO was read as PglD DTNB 1, Casp6 inh 1, Env fusion inh -7[16.7 µM] and CFTR F508del cor -2.
Cc1ccc(C(=O)CSc2nc3cc(S(=O)(=O)N4CCOCC4)ccc3o2)cc1 was read as PglD DTNB 0, Env fusion inh -43, NSD2 HMT inh -2 and ALR inh 21.
For Nc1c(N2CCCC2)c2ccccc2oc1=O the results were PglD DTNB 21*, Casp6 inh 3, Env fusion inh -2, CFTR F508del cor 0, NSD2 HMT inh 1, ALR inh 68 and PglD inh SP -4.
For CCOc1ccc(/C=C2\SC(=S)N(CCC(=O)O)C2=O)cc1 the results were Casp6 inh 2, Env fusion inh inconclusive, CFTR F508del cor 1 and ALR inh 3.
`C[C@@H]1CCCCO[C@@H](CN(C)C(=O)NC2CCCCC2)[C@@H](C)CN([C@@H](C)CO)C(=O)c2cc(NS(=O)(=O)c3cccs3)ccc2O1` gave PglD DTNB 0, Casp6 inh 2, Env fusion inh -17[16.7 µM] and CFTR F508del cor 0.
C[C@H](CO)N1C[C@H](C)[C@H](CN(C)Cc2ccc(C(=O)Nc3ccccc3N)cc2)Oc2ccc(NC(=O)CCC(F)(F)F)cc2C1=O was read as PglD DTNB -2, Casp6 inh 1 and CFTR F508del cor -2.
For C/C=C/c1cnc2c(c1)C(=O)N([C@H](C)CO)C[C@H](C)[C@H](CN(C)C(=O)C1CCC1)O2 the results were Env fusion inh -8[16.7 µM] and CFTR F508del cor -7.
Screening CCOC(=O)CNC(=S)N(Cc1ccccc1)Cc1cccnc1 returned PglD DTNB 32*, Casp6 inh 1, Env fusion inh 10, CFTR F508del cor -1, NSD2 HMT inh -2, ALR inh -10 and PglD inh SP 1.
